In PubChem BioAssay AID853 (Columbia University Molecular Screening Center, 2007):
The campaign covered roughly 47,000 compounds. About 200 (0.43%) were called active. Not shown: some 1% with an inconclusive outcome.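 How the source made its calls: active means inhibition of aggregate fluorescence above about 70%, also judged a hit by eye on the cell image (limit read from the data, passing the limit was not always enough); inconclusive means no rule stated for this call; inactive means not judged a hit on image review.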 The entries come from a sample that favours actives as a whole.

assay: clearance of mutant huntingtin inclusions, primary screen, imaging, HeLa Exon1htt(103Q)mCFP, confocal imaging (AID 853); conditions: aggregate imaging, at 1.5 µM; fraction fluorescence in grains: measured here: aggregate grain fluorescence fraction, stronger effect = lower value; inhibition: stronger effect = higher value, zero = plate's median compound well;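 further: cells exposed to compound for three days before fixation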

Compound | fraction fluorescence in grains | inhibition
CCOc1ccc(N(CC(=O)NC2CCCCCC2)S(=O)(=O)c2c(C)[nH]c(=O)[nH]c2=O)cc1 | 41.2 | -15.2% (inactive)
COc1ccc(NC(=O)CCN2CCCC2)c(OC)c1 | 11.3 | 35.7% (inactive)
Cc1c(NC(=O)c2cc(-c3ccc(Cl)s3)nc3ccccc23)c(=O)n(-c2ccccc2)n1C | 26.1 | 21.8% (inactive)
Cc1cccc(N(C(=O)Cc2cccs2)C(C(=O)NC2CCCC2)c2ccsc2)c1 (stereo unspecified) | 20.3 | 34% (inactive)
O=c1[nH]c(=O)n(Cc2ccco2)c2c1C(C(F)(F)F)(C(F)(F)F)N=C(c1ccco1)N2 | 27 | 36.4% (inactive)
C#CCSc1nnc(-c2sc3ccccc3c2Cl)o1 | 52.1 | -34.1% (inactive)
CCC(C)(C)n1nnnc1CN1CCN(c2nc3ccc(C)cc3cc2C#N)CC1 | 29 | 23.1% (inactive)
COCCN(C(=O)c1ccco1)c1nnc(-c2ccc(OC)cc2)s1 | 39.8 | -2.8% (inactive)
Cc1ccccc1NC(=O)c1cnn(-c2ccccc2)c1NC(=O)c1ccco1 | 65.2 | -45.9% (inactive)
CCC(c1nnnn1Cc1ccccc1)N(Cc1cc2cc(OC)ccc2[nH]c1=O)CC1CCCO1 (stereo unspecified) | 3.01 | 83.8% (active)
COc1nc(NC2CCCCC2)nc(N2CCCCCC2)n1 | 7.28 | 62.7% (inactive)
O=S(=O)(/C=C/c1ccccc1)NCCc1ccccn1 | 31.8 | 7.7% (inactive)
Cc1ccccc1NC(=O)c1ccccc1NS(=O)(=O)c1cccc2cccnc12 | 11.2 | 46.2% (inactive)
COc1ccc(C(=O)NCCc2ccc(S(N)(=O)=O)cc2)cc1OC | 43.5 | -18.4% (inactive)
CCOc1ccccc1C(=O)NC1CC2CCCC(C1)N2Cc1ccccc1 (stereo unspecified) | 14.9 | 23.5% (inactive)
COc1cc(/C=C(\C#N)c2nc3c(s2)CC(C)CC3)ccc1O (stereo unspecified) | 38.1 | 4% (inactive)
CCC(c1nnnn1Cc1ccco1)N(Cc1cc2cc(OC)ccc2[nH]c1=O)C1CCCCC1 (stereo unspecified) | 12.1 | 36.8% (inactive)
NC1=NC(=O)C2(COC(c3ccccc3Cl)OC2)S1 (stereo unspecified) | 13.6 | 19.2% (inactive)
C=CCn1c(CSc2nc3ccccc3s2)nnc1SCC(=O)NCc1ccco1 | 28.7 | 26.8% (inactive)
O=C(c1ccccn1)c1ncc(C(F)(F)F)cc1Cl | 11.8 | 69.6% (inactive)
COc1ccccc1NS(=O)(=O)N(C)C | 33.9 | -71.4% (inactive)
CCSc1nnc(NC(=O)Cc2ccccc2OC)s1 | 52.6 | -25.1% (inactive)

Compound | fraction fluorescence in grains | inhibition
Cc1nn(Cc2ccc(C(=O)N3N=C(C(F)F)CC3(O)C(F)F)cc2)c(C)c1[N+](=O)[O-] (stereo unspecified) | 62.5 | -61% (inactive)
COc1ccc(CNC(=O)CCn2cccc2)cc1 | 29.6 | -25.4% (inactive)
Cc1ccc(-c2cnc(NC(=O)CCC(=O)N(C)Cc3ccccc3)n2C)cc1 | 44.1 | -11.1% (inactive)
ONC(=Nc1ccc(Cl)cc1)c1ccccc1Cl | 37.5 | 2.4% (inactive)
CN(C)/C=C(\C#N)C(=O)c1cccnc1Oc1cccc(F)c1 | 38.8 | -0.9% (inactive)
CCN(CC)c1ccc(NC(=O)c2ccc(Cl)nc2)cc1 | 60.1 | -95.5% (inactive)
O=S(=O)(NCc1ccccn1)c1ccc(F)cc1 | 25.8 | 28.4% (inactive)
C=CCn1c(C(C)NC(=O)CC)nc2ccccc21 (stereo unspecified) | 34.1 | -61.6% (inactive)
COC(=O)c1nc2ccccc2s1 | 22.8 | -27.8% (inactive)
CC(Sc1nnc(Cc2ccc([N+](=O)[O-])cc2)o1)C(N)=O (stereo unspecified) | 30.7 | 0.3% (inactive)
N#Cc1c(/N=C/N2CCCC2)oc(-c2ccccc2)c1-c1ccccc1 | 60.3 | -70.7% (inactive)
CCOC(=O)Cn1c2c(c(-c3ccccc3OC)cc1=O)CCCC2 | 9.78 | 75.9% (active)
CCN(CC)CCNc1ccc(Cl)cc1[N+](=O)[O-] | 50.4 | -31% (inactive)
COc1ccc(-n2c(SCC(=O)NCc3cccs3)nnc2-c2ccoc2C)cc1 | 22.6 | 33.8% (inactive)
Cc1cc(Cl)c(S(=O)(=O)N(C)C)cc1OCC(N)=O | 20.5 | -7.1% (inactive)
c1ccc(Nc2n[nH]nc2-c2ccccc2)cc1 | 19.1 | -9.8% (inactive)
CCOC(=O)c1cnc(SCC(=O)Nc2ccccc2C(=O)OC)nc1N | 20.5 | -16.8% (inactive)
O=C(NCCSCc1ccccc1)c1ccc(Cl)c(S(=O)(=O)N2CCOCC2)c1 | 25.6 | -28.1% (inactive)
COc1ccccc1NC(=O)c1ccc2nc(N3C(=O)CCC3=O)sc2c1 | 16.5 | 20.1% (inactive)
COc1ccccc1-c1nnc(SCC(=O)Nc2cc(C)on2)o1 | 16.4 | 15.8% (inactive)
Cc1cc(C)nc(SCc2ccccc2C#N)n1 | 35.4 | -3.8% (inactive)
